# Assays:
# [1] = molecular target: Protein kinase C gamma type (Homo sapiens) (UniProt P05129); settings: at 1 µM;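 note: each value is an averaged percent inhibition of the enzyme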
# [2] = molecular target: T1, Protein kinase C iota type (Homo sapiens) (UniProt P41743); settings: at 0.1 µM
# T1 sequence (whole entry): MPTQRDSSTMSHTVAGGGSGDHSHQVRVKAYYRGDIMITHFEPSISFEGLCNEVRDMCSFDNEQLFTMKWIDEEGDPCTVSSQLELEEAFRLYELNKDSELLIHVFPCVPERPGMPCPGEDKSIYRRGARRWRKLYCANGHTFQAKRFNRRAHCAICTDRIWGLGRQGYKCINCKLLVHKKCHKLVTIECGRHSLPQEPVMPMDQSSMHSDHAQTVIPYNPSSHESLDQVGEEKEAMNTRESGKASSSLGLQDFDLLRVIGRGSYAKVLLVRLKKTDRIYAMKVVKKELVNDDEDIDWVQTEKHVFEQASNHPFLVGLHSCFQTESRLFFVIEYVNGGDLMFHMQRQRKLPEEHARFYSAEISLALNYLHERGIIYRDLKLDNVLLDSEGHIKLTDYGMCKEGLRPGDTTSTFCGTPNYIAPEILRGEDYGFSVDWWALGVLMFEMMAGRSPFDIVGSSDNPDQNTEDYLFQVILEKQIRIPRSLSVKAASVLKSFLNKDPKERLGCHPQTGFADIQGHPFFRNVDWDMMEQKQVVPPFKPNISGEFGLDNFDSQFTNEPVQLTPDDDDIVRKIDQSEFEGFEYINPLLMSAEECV
# [3] = molecular target: T1, Protein kinase C iota type (Homo sapiens); settings: at 1 µM
# [4] = molecular target: Protein kinase C theta type (Homo sapiens) (UniProt Q04759); settings: at 0.1 µM
# [5] = molecular target: Protein kinase C theta type (Homo sapiens) (UniProt Q04759); settings: at 1 µM
# [6] = molecular target: Protein kinase C beta type (Homo sapiens) (UniProt P05771); settings: at 0.1 µM
# [7] = molecular target: Protein kinase C beta type (Homo sapiens) (UniProt P05771); settings: at 1 µM
# [8] = molecular target: T2, Serine/threonine-protein kinase D1 (Homo sapiens) (UniProt Q15139); settings: at 0.1 µM
# T2 sequence (whole entry): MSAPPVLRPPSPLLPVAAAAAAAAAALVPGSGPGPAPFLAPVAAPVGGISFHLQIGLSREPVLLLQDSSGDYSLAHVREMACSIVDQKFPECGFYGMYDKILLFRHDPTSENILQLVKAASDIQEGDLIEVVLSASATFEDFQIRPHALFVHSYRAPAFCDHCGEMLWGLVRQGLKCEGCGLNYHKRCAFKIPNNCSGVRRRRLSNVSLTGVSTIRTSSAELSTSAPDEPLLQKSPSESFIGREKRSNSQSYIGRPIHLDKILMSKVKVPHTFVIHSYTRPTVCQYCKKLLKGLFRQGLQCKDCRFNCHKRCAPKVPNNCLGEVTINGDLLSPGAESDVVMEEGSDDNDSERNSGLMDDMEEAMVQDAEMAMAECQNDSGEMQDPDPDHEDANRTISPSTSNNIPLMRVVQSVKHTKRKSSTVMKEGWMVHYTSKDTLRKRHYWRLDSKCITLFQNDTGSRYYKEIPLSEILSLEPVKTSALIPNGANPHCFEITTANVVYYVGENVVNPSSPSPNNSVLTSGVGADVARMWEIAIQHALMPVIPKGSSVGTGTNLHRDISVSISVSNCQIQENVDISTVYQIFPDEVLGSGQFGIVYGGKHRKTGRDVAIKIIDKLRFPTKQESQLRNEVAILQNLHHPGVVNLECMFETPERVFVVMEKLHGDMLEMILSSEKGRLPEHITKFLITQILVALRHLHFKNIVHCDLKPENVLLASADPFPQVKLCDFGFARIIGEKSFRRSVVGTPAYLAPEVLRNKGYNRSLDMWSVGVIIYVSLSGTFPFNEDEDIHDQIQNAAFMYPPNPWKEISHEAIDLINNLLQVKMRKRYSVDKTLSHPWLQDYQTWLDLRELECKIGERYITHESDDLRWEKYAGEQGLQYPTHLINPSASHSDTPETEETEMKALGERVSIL
# [9] = molecular target: T2, Serine/threonine-protein kinase D1 (Homo sapiens); settings: at 1 µM
# [10] = molecular target: T3, Serine/threonine-protein kinase D2 (Homo sapiens) (UniProt Q9BZL6); settings: at 0.1 µM
# T3 sequence (whole entry): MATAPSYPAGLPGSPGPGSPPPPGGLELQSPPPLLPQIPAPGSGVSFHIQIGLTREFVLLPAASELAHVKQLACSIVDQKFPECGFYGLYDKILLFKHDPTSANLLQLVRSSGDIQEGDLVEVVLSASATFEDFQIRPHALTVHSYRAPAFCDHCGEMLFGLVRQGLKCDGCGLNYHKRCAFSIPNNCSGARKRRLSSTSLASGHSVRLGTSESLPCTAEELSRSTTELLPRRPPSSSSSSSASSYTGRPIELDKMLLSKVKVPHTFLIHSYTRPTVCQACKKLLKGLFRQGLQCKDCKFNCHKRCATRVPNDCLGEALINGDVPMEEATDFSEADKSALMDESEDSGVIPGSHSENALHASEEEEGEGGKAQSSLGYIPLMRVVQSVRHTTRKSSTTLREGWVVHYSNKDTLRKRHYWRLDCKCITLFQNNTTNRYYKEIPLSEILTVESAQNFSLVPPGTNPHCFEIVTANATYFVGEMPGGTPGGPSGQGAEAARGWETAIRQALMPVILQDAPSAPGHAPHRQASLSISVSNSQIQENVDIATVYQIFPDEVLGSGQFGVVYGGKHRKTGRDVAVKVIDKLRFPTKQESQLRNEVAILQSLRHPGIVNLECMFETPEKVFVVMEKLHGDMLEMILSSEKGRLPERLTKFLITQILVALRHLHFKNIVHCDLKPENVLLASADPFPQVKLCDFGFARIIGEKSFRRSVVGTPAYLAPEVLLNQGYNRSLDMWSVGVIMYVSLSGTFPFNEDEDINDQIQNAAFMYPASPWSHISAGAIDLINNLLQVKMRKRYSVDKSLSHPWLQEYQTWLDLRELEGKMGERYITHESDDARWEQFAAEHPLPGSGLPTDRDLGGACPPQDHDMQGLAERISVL
# [11] = molecular target: T3, Serine/threonine-protein kinase D2 (Homo sapiens); settings: at 1 µM
# [12] = molecular target: T4, Serine/threonine-protein kinase D3 (Homo sapiens) (UniProt O94806); settings: at 0.1 µM
# T4 sequence (whole entry): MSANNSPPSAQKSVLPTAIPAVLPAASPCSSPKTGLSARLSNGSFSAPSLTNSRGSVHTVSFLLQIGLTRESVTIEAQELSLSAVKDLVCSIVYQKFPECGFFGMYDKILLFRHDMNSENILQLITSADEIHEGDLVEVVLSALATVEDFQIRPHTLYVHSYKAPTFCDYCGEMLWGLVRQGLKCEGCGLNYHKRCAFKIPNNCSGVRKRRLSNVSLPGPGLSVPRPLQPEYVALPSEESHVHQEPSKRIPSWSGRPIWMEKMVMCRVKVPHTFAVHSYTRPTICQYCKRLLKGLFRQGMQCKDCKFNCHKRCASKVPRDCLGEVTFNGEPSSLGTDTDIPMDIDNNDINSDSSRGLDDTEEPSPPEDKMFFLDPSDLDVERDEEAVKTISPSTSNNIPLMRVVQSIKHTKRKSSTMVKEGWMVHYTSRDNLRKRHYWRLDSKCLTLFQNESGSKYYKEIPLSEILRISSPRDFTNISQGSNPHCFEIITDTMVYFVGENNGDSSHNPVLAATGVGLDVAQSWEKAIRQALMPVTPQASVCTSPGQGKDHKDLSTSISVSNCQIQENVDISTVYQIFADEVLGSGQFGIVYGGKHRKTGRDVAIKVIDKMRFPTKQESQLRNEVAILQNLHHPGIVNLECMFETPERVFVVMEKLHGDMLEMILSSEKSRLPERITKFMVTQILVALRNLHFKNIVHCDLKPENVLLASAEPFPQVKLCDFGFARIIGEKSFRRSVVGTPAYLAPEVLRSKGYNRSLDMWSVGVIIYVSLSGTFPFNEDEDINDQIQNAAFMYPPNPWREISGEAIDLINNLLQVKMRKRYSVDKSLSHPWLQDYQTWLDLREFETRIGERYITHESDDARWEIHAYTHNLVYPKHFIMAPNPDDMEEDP
# [13] = molecular target: T4, Serine/threonine-protein kinase D3 (Homo sapiens); settings: at 1 µM
# [14] = molecular target: T5, cGMP-dependent protein kinase 1 (Homo sapiens) (UniProt Q13976); settings: at 0.1 µM
# T5 sequence (whole entry): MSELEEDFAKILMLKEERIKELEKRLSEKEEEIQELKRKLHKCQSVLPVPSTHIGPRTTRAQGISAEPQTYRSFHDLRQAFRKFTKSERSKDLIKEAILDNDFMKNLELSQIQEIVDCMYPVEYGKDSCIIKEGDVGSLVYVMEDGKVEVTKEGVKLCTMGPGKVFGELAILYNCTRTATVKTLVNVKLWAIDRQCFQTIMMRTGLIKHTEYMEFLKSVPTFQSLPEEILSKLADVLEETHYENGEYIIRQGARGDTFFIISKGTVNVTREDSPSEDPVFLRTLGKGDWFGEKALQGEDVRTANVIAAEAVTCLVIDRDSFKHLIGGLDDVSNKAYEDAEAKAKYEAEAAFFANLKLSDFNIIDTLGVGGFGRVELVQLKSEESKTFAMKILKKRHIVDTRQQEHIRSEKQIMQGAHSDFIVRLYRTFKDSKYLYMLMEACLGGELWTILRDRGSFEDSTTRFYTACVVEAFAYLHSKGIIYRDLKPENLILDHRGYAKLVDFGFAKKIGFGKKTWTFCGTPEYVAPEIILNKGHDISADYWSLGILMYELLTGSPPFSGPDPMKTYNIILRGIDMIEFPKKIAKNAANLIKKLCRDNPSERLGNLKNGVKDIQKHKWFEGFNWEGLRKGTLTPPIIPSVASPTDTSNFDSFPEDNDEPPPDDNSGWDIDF
# [15] = molecular target: T5, cGMP-dependent protein kinase 1 (Homo sapiens); settings: at 1 µM
# [16] = molecular target: T6, cGMP-dependent protein kinase 2 (Homo sapiens) (UniProt Q13237); settings: at 0.1 µM
# T6 sequence (whole entry): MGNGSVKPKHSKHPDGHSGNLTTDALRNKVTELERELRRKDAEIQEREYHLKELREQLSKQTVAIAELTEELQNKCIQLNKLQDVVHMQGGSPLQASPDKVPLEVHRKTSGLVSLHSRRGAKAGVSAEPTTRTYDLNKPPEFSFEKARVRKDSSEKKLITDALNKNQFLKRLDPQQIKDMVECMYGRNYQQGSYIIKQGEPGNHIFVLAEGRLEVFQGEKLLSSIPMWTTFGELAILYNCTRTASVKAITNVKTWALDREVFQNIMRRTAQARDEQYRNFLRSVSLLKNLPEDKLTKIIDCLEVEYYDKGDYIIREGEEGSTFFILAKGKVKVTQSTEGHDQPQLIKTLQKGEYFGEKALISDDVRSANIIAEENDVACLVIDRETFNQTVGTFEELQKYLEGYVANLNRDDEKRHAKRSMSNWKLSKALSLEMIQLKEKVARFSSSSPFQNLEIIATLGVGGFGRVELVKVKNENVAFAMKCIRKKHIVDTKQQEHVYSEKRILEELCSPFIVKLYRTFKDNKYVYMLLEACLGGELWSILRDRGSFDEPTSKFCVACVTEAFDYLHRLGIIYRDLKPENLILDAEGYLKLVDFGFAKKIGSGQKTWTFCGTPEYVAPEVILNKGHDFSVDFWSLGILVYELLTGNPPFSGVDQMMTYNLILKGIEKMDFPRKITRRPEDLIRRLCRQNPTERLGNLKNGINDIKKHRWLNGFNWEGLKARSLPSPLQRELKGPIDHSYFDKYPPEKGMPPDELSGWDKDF
# [17] = molecular target: T6, cGMP-dependent protein kinase 2 (Homo sapiens); settings: at 1 µM
# [18] = molecular target: T7, cAMP-dependent protein kinase catalytic subunit PRKX (Homo sapiens) (UniProt P51817); settings: at 0.1 µM
# T7 sequence (whole entry): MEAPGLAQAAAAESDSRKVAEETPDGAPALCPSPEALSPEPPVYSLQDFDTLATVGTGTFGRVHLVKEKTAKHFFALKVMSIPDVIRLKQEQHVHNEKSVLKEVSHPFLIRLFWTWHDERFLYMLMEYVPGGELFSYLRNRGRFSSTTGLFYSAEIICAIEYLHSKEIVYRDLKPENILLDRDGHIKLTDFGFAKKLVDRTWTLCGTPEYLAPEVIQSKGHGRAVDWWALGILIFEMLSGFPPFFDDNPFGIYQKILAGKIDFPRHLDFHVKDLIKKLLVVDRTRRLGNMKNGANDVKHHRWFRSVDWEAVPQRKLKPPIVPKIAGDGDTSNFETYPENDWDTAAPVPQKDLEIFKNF
# [19] = molecular target: T7, cAMP-dependent protein kinase catalytic subunit PRKX (Homo sapiens); settings: at 1 µM
# [20] = molecular target: Rho-associated protein kinase 1 (Homo sapiens) (UniProt Q13464); settings: at 0.1 µM;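 note: values are mean percent inhibition of ROCK1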
# Rho-associated protein kinase 1 (Homo sapiens), sequence (Q13464 2-1354 limits assumed): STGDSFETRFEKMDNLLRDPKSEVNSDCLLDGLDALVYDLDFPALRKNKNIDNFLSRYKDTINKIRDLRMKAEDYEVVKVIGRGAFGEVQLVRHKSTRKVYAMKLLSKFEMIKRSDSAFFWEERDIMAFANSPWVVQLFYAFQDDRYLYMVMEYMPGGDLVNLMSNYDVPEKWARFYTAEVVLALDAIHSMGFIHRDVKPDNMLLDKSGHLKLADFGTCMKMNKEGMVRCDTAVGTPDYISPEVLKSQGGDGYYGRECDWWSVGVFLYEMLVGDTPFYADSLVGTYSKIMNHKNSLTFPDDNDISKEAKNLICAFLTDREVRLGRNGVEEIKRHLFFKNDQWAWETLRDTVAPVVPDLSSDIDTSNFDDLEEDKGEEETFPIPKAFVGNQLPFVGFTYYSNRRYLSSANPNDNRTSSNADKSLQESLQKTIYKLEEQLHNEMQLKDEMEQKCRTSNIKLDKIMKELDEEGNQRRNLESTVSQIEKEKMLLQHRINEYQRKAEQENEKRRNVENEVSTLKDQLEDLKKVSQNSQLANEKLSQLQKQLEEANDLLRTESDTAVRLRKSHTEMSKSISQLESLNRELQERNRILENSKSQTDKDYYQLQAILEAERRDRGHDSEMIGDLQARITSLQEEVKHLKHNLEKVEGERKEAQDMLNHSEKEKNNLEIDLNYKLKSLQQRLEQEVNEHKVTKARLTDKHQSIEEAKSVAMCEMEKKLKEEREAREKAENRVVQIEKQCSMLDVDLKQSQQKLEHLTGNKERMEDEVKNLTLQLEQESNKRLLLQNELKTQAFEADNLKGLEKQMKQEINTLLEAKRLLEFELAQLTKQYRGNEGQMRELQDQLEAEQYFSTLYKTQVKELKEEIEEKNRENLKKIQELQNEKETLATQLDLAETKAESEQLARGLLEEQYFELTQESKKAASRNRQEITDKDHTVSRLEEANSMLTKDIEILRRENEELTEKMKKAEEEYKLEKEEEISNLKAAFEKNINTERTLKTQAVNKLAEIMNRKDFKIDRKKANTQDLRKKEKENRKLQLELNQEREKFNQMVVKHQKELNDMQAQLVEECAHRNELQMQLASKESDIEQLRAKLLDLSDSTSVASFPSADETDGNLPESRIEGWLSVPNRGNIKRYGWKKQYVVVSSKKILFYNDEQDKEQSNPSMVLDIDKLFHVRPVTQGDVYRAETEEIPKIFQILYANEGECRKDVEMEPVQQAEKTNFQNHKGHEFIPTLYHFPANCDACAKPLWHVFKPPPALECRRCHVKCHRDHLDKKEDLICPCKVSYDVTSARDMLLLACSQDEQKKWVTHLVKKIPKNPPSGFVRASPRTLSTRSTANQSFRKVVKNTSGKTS
# Protein kinase C beta type (Homo sapiens), sequence (P05771 2-671 limits assumed): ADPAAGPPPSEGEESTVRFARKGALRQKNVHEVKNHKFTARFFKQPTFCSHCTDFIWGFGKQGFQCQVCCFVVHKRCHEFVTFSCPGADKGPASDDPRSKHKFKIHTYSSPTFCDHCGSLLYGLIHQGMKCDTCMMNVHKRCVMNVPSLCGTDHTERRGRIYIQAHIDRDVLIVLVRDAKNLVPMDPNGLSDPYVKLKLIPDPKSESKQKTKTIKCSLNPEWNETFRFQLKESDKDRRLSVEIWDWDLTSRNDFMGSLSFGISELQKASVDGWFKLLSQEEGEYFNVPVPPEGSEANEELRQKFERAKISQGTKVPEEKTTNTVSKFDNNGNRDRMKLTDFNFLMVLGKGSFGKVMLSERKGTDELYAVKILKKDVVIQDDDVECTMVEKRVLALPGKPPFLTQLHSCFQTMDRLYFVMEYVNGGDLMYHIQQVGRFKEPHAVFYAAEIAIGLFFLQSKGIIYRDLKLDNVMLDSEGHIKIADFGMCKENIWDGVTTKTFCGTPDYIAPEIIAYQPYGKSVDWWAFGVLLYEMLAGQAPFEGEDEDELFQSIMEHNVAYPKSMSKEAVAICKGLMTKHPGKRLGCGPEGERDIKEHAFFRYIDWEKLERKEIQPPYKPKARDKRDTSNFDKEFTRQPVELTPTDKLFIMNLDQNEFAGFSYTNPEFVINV
# Protein kinase C theta type (Homo sapiens), sequence (Q04759 whole entry, looked up): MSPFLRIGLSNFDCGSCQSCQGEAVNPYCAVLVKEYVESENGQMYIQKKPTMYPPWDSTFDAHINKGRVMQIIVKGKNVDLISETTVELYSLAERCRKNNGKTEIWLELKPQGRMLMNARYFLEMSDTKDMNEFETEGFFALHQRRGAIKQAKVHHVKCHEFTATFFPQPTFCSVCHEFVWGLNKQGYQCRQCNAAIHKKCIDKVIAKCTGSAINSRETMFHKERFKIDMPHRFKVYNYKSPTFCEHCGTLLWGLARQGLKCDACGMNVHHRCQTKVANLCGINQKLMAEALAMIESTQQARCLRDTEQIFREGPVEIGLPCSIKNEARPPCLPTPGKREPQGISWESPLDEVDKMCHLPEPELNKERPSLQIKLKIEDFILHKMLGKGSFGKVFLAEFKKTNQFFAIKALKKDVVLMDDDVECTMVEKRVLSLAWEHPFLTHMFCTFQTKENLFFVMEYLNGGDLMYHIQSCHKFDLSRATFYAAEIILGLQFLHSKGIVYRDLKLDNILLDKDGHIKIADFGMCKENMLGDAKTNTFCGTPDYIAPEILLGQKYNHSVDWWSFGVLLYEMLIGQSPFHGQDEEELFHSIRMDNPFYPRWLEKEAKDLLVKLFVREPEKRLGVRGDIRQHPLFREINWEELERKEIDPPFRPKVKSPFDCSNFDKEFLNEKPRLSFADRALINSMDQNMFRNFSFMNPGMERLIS
smiles,measurement,setting,value
NS(=O)(=O)c1cccc(-c2ccc3c(NC(=O)C4CC4)n[nH]c3c2)c1,inhibition,[1],3.74%
same,inhibition,[2],0.3%
same,inhibition,[3],0.53%
same,inhibition,[4],0.17%
same,inhibition,[5],0.88%
same,inhibition,[6],-0.62%
same,inhibition,[7],2.57%
same,inhibition,[8],-0.83%
same,inhibition,[9],0.65%
same,inhibition,[10],-0.79%
same,inhibition,[11],-0.76%
same,inhibition,[12],-0.43%
same,inhibition,[13],0.3%
same,inhibition,[14],0.48%
same,inhibition,[15],0.57%
same,inhibition,[16],0.6%
same,inhibition,[17],1.3%
same,inhibition,[18],0.01%
same,inhibition,[19],1.02%
same,inhibition,[20],1.29%
CC1=C(C(=O)Nc2ccc3[nH]ncc3c2)C(c2ccc(F)cc2)NC(=O)N1 (centres undefined),inhibition,[1],2.9%
same,inhibition,[2],1.83%
same,inhibition,[3],1.22%
same,inhibition,[4],1.63%
same,inhibition,[5],3.15%
same,inhibition,[6],1.62%
same,inhibition,[7],1.76%
same,inhibition,[8],3.15%
same,inhibition,[9],8.16%
same,inhibition,[10],3.76%
same,inhibition,[11],8.48%
same,inhibition,[12],3.46%
same,inhibition,[13],7.95%
same,inhibition,[14],4.58%
same,inhibition,[15],20.1%
same,inhibition,[16],1.73%
same,inhibition,[17],12.6%
same,inhibition,[18],12.7%
same,inhibition,[19],53.4%
CNC(=O)c1cncc(/C=C/c2c(Cl)cccc2Cl)c1,inhibition,[1],1.44%
same,inhibition,[2],0.96%
same,inhibition,[3],0.96%
same,inhibition,[4],1.94%
same,inhibition,[5],1.94%
same,inhibition,[6],0.86%
same,inhibition,[7],1.27%
same,inhibition,[8],2.34%
same,inhibition,[9],5%
same,inhibition,[10],1.54%
same,inhibition,[11],3.77%
same,inhibition,[12],1.19%
same,inhibition,[13],4.45%
same,inhibition,[14],4.02%
same,inhibition,[15],5.23%
same,inhibition,[16],1.23%
same,inhibition,[17],4.56%
same,inhibition,[18],1.86%
same,inhibition,[19],1.79%
same,inhibition,[20],1.46%
